Results on 68 molecules are retold here after PMC4552634, “A New Set of Chemical Starting Points with Plasmodium falciparum Transmission-Blocking Potential for Antimalarial Drug Discovery” (PLoS ONE, 2015).

Each structure is given as a SMILES string. In all, about 13,000 compounds went through this assay and about 3,200 (25%) showed an effect of 50% or more. The list shows a part of the results.

In the assay the test system is P. falciparum stage V gametocytes. The arrangement: BacTiter-Glo ATP luminescence viability of purified stage V gametocytes in 384-well plates, per cent inhibition versus DMSO. The conditions noted are these: 48 h, 5 µM; inhibitor.
In general, % Inhibition refers to the relative decrease from the control value, in per cent. Take `O=C(Cc1cccc2ccccc12)NC1CCN(c2ccnc3cc(Cl)ccc23)C1` (stereo not drawn) [TCMDC-133666]: the “% Inhibition” value came to -21.93%.

For the molecule `Cc1nnsc1C(=O)Nc1cccc(-c2ccc(-c3nc4ccccc4[nH]3)s2)c1` [TCMDC-137079], the “% Inhibition” value is 9.217%.

As for `Cc1nnsc1C(=O)Nc1cccc(-c2cccc(-c3nc4ccc(C(F)(F)F)cc4[nH]3)c2)c1` [TCMDC-137084], the “% Inhibition” value was found to be -5.727%.

`OC(CNc1ccnc(Nc2ccccc2)n1)c1cccc(C(F)(F)F)c1` (centres unmarked) [TCMDC-136588]: the “% Inhibition” value is reported as 30.58%.

Regarding `O=C(Nc1cccc(C(F)(F)F)c1)NC1CCN(c2ccnc3ccccc23)CC1` [TCMDC-133586], the “% Inhibition” value is listed as -4.951%.

For the molecule `NCc1ccc(-c2ccccc2CNC2CCN(Cc3ccccc3)CC2)cc1` [TCMDC-140468], the “% Inhibition” value is on record as 88.27%.

In the case of `Cc1ccc(-c2nnc3c4ccccc4c(C)nn23)cc1S(=O)(=O)N1CCN(CCO)CC1` [TCMDC-124482], the “% Inhibition” value amounted to 63.32%.

In the case of `CCc1c(CCNC/C=C/C=C/CNCCc2ccc(OC)c(OC)c2CC)ccc(OC)c1OC` [TCMDC-132061], the “% Inhibition” value turned out to be 102.8%.

On to `CC1CN(Cc2ccccc2)CCN1c1ccc(NC(=O)c2ccc(F)cc2)cc1` (centres unmarked) [TCMDC-135002], for which the “% Inhibition” value is on record as -13.42%.

As for `CC[C@H]1CN2CC[C@@H]1C[C@H]2[C@H](O)c1cc(-c2ccccc2)nc2ccc(O)cc12` [TCMDC-141380], the “% Inhibition” value came out at 89.63%.

For the molecule `O=C(/C=C/c1ccc(Cl)c(Cl)c1)N1CCC(CCN2CCC(c3nc4ccc(O)cc4[nH]3)CC2)CC1` [TCMDC-140127], the “% Inhibition” value is listed as -21.57%.

With `Cc1cc(N2CCCC2)nc(Nc2ccc(NC(=O)C(C)C)cc2)n1` [TCMDC-124970], the “% Inhibition” value is listed as -2.67%.

Consider `CCN(CC)CCCC(C)Nc1c2ccc(Cl)cc2nc2ccc(OC)cc12` (stereo not drawn) [TCMDC-125480], for which the “% Inhibition” value was determined as 101%.

Consider `c1ccc(CN2CCC(NCc3ccc(-c4cncc5ccccc45)cc3)CC2)cc1` [TCMDC-134153], for which the “% Inhibition” value is 14.12%.

For the molecule `CC(C)CCNCc1ccc(OCc2cccc(C(=O)Nc3ccccc3)c2)c(I)c1` [TCMDC-137174], the “% Inhibition” value stood at 28.8%.

With `OC(CNCc1ccccc1OC(F)F)c1cccc(C(F)(F)F)c1` (centres unmarked) [TCMDC-140395], the “% Inhibition” value was 21.35%.

With `Cc1c(C(=O)Nc2cc(Sc3ccc(F)cc3)cc([N+](=O)[O-])c2)sc2ncn(Cc3ccccc3F)c(=O)c12` [TCMDC-125703], the “% Inhibition” value was 1.963%.

Take `COc1cccc(CN2CCCC(COC(c3ccc(F)cc3)c3ccc(F)cc3)C2)c1O` (centres unmarked) [TCMDC-136038]: the “% Inhibition” value came out at -18.09%.

Consider `O=C(Nc1cccc(-c2ccc(-c3nc4ccccc4[nH]3)cc2)c1)c1cccnc1` [TCMDC-136924], for which the “% Inhibition” value turned out to be -5.994%.

For `O=C(Nc1ccc(Cl)cc1)c1ccc(CN2CCCN(Cc3ccc(F)cc3)CC2)cc1` [TCMDC-136408], the “% Inhibition” value is 63.43%.

`CCOC(=O)c1ccc(NC(=O)Nc2cccc(-c3ccc(-c4nc5ccccc5[nH]4)cc3)c2)cc1` [TCMDC-133266]: the “% Inhibition” value came to -19.34%.

Consider `Cc1noc(-c2ccc(O)cc2O)c1-c1ccc2c(c1)OCCCO2` [TCMDC-124197], for which the “% Inhibition” value came out at 16%.

For `CC(NC(=O)NC1CCC(CCN2CCCc3ccccc32)CC1)c1cccc2ccccc12` (stereo not drawn) [TCMDC-136176], the “% Inhibition” value stood at 92.78%.

Turning to `COc1ccc(C2CCN(CCCCNC(=O)c3ccc(NC(=O)c4ccc(Cl)cc4)cc3)C2)c(OC)c1` (centres unmarked) [TCMDC-138281], the “% Inhibition” value is given as 10.37%.

On to `COc1cccc(C(=O)C2CC2CN2CC=C(c3c[nH]c4cccc(Br)c34)CC2)c1` (centres unmarked) [TCMDC-136773], for which the “% Inhibition” value is -17.42%.

Take `COc1cccc(C2(c3cccc(OC)c3)N=C(N)N(CCCc3ccccc3)C2=O)c1` [TCMDC-136492]: the “% Inhibition” value was -28.16%.

As to `CCCCN(CCCC)CCCCNc1c2ccc(Cl)cc2nc2ccc(OC)cc12` [TCMDC-137460], the “% Inhibition” value stood at 99.56%.

With `Cc1ccc(O)cc1Nc1ccnc2ccc(C(C)(C)C)cc12` [TCMDC-138885], the “% Inhibition” value came out at -11.57%.

For `CC(C)CNCc1cccc(-c2ccc(CN(CCCN3CCN(C)CC3)C(=O)CCC3CCCC3)cc2)c1` [TCMDC-140558], the “% Inhibition” value is on record as 107.6%.

For `CCOC(=O)CC[C@@H](NC(=O)c1ccc(NCc2ccc3ccc4nc(C)[nH]c(=O)c4c3c2)cc1F)C(=O)N[C@@H](Cc1c[nH]c2ccccc12)C(=O)OCC` [TCMDC-137320], the “% Inhibition” value is on record as 27.07%.

For `C[C@@H](Oc1cc(-n2cnc3cc(SCCN4CCN(C)CC4)ccc32)sc1C(N)=O)c1ccccc1Cl` [TCMDC-135452], the “% Inhibition” value is reported as 29.32%.

As to `COCCn1c(SC(C)C(=O)Nc2cc(C(F)(F)F)ccc2Cl)nc2ccccc2c1=O` (centres unmarked) [TCMDC-125030], the “% Inhibition” value is 60.86%.

In the case of `CN(C)CCNC(=O)c1ccc(-c2ccc3c(Nc4ccccc4)c(C(N)=O)cnc3c2)cc1` [TCMDC-138672], the “% Inhibition” value is on record as 14.13%.

Turning to `Cc1cc(-c2ccc3occ(CCN)c3c2)cnc1N` [TCMDC-138139], the “% Inhibition” value is 54.74%.

Turning to `Cc1ccc(-c2nnc(-c3ccc(C(=O)NC4CCN(Cc5ccc(C#N)cc5)CC4)cc3)o2)cc1Br` [TCMDC-136130], the “% Inhibition” value is recorded as -28.74%.

`COc1cccc(-c2ccc(C(=O)NC3CCN(Cc4ccc(N(C)C)cc4)CC3)s2)c1` [TCMDC-134330]: the “% Inhibition” value was 105%.

Consider `COc1ccc2c(=O)c(-c3ccc(OC(F)(F)F)cc3)c(C)[nH]c2c1` [TCMDC-138811], for which the “% Inhibition” value was 45.07%.

As for `CCNc1cc(C(=O)N[C@@H](Cc2ccccc2)[C@H](O)CNCC(C)C)cc(N2CCCC2=O)c1` [TCMDC-138888], the “% Inhibition” value is listed as 11.22%.

For the molecule `CC1(CCc2ccccc2)N=C(N)N=C(N)C1c1ccc(Cl)c(Cl)c1` (centres unmarked) [TCMDC-136376], the “% Inhibition” value is recorded as 33.71%.

On to `CC(C)CNCc1cccc(-c2ccc(CNc3ccc(C(=O)c4ccccc4)cc3)cc2)c1` [TCMDC-140728], for which the “% Inhibition” value is given as 10.94%.

`Cc1cc(N2CCCC2)nc(Nc2ccc(NC(=O)Nc3ccccc3)cc2)n1` [TCMDC-124705]: the “% Inhibition” value was -12.69%.

For the molecule `COc1cc2nc(N3CCC(CNC(=O)c4ccc(-c5ccc(C(=O)N(C)C)cc5O)cc4)CC3)nc(N)c2cc1OC` [TCMDC-138752], the “% Inhibition” value worked out at 72.56%.

Regarding `CN(C)C(=O)CC(=O)NCc1c(Cl)cccc1Cl` [TCMDC-131769], the “% Inhibition” value is given as -6.865%.

For `O=C(Nc1cccc(-c2ccc(CN3CCCC3)cc2)c1)c1cccc(F)c1` [TCMDC-132647], the “% Inhibition” value was determined as 5.119%.

For the molecule `CCOC(=O)c1ccc(-c2cnoc2-c2cc(CC)c(OC)cc2O)o1` [TCMDC-124201], the “% Inhibition” value is listed as -15.35%.

Turning to `CN(C)S(=O)(=O)n1ccc2c3c(N)nc(N)nc3ccc21` [TCMDC-137973], the “% Inhibition” value was -6.92%.

As to `Cn1cnc(CCNC(=O)c2ccc(-c3cccc(-c4nc5ccccc5[nH]4)c3)cc2)c1` [TCMDC-132495], the “% Inhibition” value is -19.92%.

`Oc1ccc(OCc2ccccn2)cc1` [TCMDC-125881]: the “% Inhibition” value came out at 0.9057%.

Take `Cc1ccccc1OCC(O)CNC1CCC(NCC(O)COc2ccccc2C)CC1` (centres unmarked) [TCMDC-125142]: the “% Inhibition” value turned out to be 150%.

Turning to `O=C(Nc1cccc(CN2CCCN(Cc3cccc(Cl)c3)CC2)c1)c1ccc(-c2ccccc2)cc1` [TCMDC-141837], the “% Inhibition” value was -76.33%.

Take `COc1ccc(NC(=O)[C@H](CC(C)C)Nc2ccnc(NCCc3ccc(F)cc3)n2)cc1` [TCMDC-134826]: the “% Inhibition” value is given as 23.86%.

On to `NC1=NC(c2ccccc2)(c2ccccc2)C(=O)N1CC=Cc1ccccc1` [TCMDC-136505], for which the “% Inhibition” value is listed as -58.42%.

With `O=C(NC1CC1)c1cnc(N2CCCC(c3ccccc3)C2)c(Cl)c1` (centres unmarked) [TCMDC-134608], the “% Inhibition” value stood at 7.948%.

Consider `CCCc1cc(NC2CCN(C)CC2)nc(Nc2cccc(OC)c2)n1` [TCMDC-134001], for which the “% Inhibition” value is on record as 21.8%.

Turning to `CC(C)C(C(=O)n1ncc2c3c(N)nc(N)nc3ccc21)C(C)C` [TCMDC-137333], the “% Inhibition” value was found to be -35.38%.

Regarding `c1csc(-c2nc(N3CCCCC3)ncc2-c2ccsc2)n1` [TCMDC-125370], the “% Inhibition” value was 9.865%.

As for `CCc1cn2c3c(cc(C(=O)N[C@@H](Cc4ccccc4)[C@H](O)CNC4CCOCC4)cc13)N(CC(F)(F)F)S(=O)(=O)CC2` [TCMDC-135652], the “% Inhibition” value stood at 61.24%.

Take `CCS(=O)(=O)c1ccc(/C(=N/OC)c2ccc[nH]2)cc1` [TCMDC-139022]: the “% Inhibition” value came out at -5.005%.

As to `O=C(Nc1cccc(-c2ccc(-c3nc4ccccc4[nH]3)cc2)c1)c1ccncc1` [TCMDC-136962], the “% Inhibition” value worked out at -14.71%.

On to `CCN(CC)C(=O)c1cnc(-c2ccccc2)nc1Oc1cccc(Cl)c1` [TCMDC-124780], for which the “% Inhibition” value is reported as 14.15%.

Turning to `c1ccc(-c2nc(NC3CCCCC3)cc(C3CC3)n2)nc1` [TCMDC-125825], the “% Inhibition” value is recorded as 105.2%.

Regarding `Clc1ccc(CCNCCCCCCNCCc2ccc3c(c2)OCO3)cc1` [TCMDC-132042], the “% Inhibition” value was 88.67%.

For the molecule `Oc1ccc(-c2cncc(NCc3ccc(F)c(F)c3)c2)cc1` [TCMDC-136668], the “% Inhibition” value is 23.22%.

Take `CCOC(=O)c1c(NC(NC(=O)c2ccc(C(C)(C)C)cc2)C(Cl)(Cl)Cl)sc2c1CCCC2` (stereo not drawn) [TCMDC-125722]: the “% Inhibition” value is given as 17.61%.

As to `Cn1cncc1-c1ccc2ncnc(Nc3ccc4c(cnn4Cc4ccccc4)c3)c2c1` [TCMDC-137781], the “% Inhibition” value is -8.163%.

Take `CC(=NNC(=S)NC(C)(C)C)c1ccccn1` [TCMDC-137783]: the “% Inhibition” value was 15.81%.

For `Cc1ccc(CN=C(N)NC(=O)c2nc(Cl)c(NCc3ccc(Cl)cc3)nc2N)c(C)c1` [TCMDC-138938], the “% Inhibition” value was 26.05%.

With `CCN(CC)CCNc1cc(C)nc(/N=C(\N)Nc2ccc(Cl)cc2)n1` [TCMDC-137477], the “% Inhibition” value is recorded as 81.2%.
